# In ChEMBL document CHEMBL2218924, “A broad activity screen in support of a chemogenomic map for kinase signalling research and drug discovery” (Biochem J, 2013):
# What was measured:
# [1] = target: T1, Serine/threonine-protein kinase 17A (Homo sapiens) (UniProt Q9UEE5); details: at 10 µM
# T1 sequence (whole entry): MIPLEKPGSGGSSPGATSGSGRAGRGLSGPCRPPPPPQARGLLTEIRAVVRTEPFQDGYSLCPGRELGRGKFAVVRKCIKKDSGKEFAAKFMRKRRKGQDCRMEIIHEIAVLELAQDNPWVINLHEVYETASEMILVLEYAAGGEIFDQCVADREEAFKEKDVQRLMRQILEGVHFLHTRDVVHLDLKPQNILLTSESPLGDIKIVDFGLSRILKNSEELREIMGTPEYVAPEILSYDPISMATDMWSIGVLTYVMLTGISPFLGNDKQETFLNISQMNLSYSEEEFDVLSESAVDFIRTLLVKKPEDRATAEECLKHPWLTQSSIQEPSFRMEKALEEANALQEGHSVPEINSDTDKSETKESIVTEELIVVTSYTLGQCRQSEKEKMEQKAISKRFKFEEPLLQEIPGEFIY
# [2] = target: T2, Dual specificity tyrosine-phosphorylation-regulated kinase 2 (Homo sapiens) (UniProt Q92630); details: at 1 µM
# T2 sequence (whole entry): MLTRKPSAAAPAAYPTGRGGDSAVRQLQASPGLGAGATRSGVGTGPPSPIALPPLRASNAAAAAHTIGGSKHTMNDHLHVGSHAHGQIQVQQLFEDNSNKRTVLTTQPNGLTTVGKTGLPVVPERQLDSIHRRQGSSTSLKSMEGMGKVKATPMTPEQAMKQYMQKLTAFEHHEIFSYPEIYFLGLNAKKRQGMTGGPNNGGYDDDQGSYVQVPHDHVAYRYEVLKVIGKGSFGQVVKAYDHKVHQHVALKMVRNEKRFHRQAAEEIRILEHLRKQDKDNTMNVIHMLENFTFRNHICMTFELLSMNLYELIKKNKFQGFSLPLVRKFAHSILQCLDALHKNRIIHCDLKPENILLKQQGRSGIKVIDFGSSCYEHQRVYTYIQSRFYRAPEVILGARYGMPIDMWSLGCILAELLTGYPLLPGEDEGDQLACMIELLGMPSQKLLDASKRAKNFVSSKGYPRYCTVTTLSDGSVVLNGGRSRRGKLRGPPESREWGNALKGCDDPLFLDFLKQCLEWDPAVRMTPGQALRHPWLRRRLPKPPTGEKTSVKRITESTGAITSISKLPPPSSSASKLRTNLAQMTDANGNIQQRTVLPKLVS
# [3] = target: T2, Dual specificity tyrosine-phosphorylation-regulated kinase 2 (Homo sapiens); details: at 10 µM
# [4] = target: Epidermal growth factor receptor (Homo sapiens) (UniProt P00533); details: at 1 µM
# [5] = target: Epidermal growth factor receptor (Homo sapiens) (UniProt P00533); details: at 10 µM
# [6] = target: T3, Ephrin type-A receptor 1 (Homo sapiens) (UniProt P21709); details: at 1 µM
# T3 sequence (whole entry): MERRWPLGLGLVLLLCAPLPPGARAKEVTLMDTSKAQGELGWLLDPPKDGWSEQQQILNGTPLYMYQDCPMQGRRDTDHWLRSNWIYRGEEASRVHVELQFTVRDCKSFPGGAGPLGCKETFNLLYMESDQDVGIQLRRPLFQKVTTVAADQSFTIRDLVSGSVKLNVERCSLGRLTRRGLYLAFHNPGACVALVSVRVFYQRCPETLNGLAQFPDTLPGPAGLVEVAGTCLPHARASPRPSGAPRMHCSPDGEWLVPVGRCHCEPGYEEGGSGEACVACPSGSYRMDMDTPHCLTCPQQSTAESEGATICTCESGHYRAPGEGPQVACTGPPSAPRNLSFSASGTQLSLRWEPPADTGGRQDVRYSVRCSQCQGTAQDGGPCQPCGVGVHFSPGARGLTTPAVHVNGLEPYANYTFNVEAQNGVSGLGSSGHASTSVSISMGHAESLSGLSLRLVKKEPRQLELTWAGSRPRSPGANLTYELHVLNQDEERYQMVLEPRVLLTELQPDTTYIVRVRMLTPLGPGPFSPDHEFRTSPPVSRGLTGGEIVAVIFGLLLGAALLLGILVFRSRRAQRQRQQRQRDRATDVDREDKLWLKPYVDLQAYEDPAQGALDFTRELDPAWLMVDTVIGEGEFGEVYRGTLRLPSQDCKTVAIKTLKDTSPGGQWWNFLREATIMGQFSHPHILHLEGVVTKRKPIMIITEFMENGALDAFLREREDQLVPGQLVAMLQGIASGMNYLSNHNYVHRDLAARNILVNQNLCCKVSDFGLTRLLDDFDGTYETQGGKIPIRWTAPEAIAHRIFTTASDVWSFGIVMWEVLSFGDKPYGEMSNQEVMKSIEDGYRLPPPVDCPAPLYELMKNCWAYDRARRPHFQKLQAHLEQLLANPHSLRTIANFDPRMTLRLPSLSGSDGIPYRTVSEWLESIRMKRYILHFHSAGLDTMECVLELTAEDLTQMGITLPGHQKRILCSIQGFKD
# [7] = target: T3, Ephrin type-A receptor 1 (Homo sapiens); details: at 10 µM
# [8] = target: Ephrin type-A receptor 2 (Homo sapiens) (UniProt P29317); details: at 1 µM
# [9] = target: Ephrin type-A receptor 2 (Homo sapiens) (UniProt P29317); details: at 10 µM
# [10] = target: T4, Ephrin type-A receptor 3 (Homo sapiens) (UniProt P29320); details: at 1 µM
# T4 sequence (whole entry): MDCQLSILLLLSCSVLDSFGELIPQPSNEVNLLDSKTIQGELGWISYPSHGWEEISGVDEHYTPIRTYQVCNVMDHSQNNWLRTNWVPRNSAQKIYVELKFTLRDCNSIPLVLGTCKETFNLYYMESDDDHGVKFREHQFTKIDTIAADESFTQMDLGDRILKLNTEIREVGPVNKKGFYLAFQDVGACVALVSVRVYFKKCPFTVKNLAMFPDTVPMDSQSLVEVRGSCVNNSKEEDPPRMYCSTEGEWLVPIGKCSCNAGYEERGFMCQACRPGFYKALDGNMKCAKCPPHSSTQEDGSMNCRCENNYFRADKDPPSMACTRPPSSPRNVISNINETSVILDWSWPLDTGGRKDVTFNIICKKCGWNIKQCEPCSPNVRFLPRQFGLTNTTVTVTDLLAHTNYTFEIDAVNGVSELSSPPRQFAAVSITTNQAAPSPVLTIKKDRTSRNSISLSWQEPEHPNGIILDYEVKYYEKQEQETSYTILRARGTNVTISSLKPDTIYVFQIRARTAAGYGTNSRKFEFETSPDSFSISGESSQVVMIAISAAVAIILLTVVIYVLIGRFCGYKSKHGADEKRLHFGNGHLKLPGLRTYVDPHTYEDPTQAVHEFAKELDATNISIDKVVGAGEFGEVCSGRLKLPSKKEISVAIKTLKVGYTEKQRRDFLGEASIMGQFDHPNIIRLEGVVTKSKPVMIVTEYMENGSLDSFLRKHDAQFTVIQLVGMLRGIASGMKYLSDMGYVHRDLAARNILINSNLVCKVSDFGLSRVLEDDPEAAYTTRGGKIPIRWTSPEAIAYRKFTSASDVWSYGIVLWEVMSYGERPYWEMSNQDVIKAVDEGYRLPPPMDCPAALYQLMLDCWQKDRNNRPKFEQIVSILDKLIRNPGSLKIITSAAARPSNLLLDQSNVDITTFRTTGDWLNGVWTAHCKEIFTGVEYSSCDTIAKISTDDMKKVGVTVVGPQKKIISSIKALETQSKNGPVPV
# [11] = target: T4, Ephrin type-A receptor 3 (Homo sapiens); details: at 10 µM
# [12] = target: Ephrin type-A receptor 4 (Homo sapiens) (UniProt P54764); details: at 1 µM
# [13] = target: Ephrin type-A receptor 4 (Homo sapiens) (UniProt P54764); details: at 10 µM
# [14] = target: Ephrin type-A receptor 5 (Homo sapiens) (UniProt P54756); details: at 1 µM
# [15] = target: Ephrin type-A receptor 5 (Homo sapiens) (UniProt P54756); details: at 10 µM
# [16] = target: Ephrin type-A receptor 7 (Homo sapiens) (UniProt Q15375); details: at 1 µM
# [17] = target: Ephrin type-A receptor 7 (Homo sapiens) (UniProt Q15375); details: at 10 µM
# [18] = target: T5, Ephrin type-A receptor 8 (Homo sapiens) (UniProt P29322); details: at 1 µM
# T5 sequence (whole entry): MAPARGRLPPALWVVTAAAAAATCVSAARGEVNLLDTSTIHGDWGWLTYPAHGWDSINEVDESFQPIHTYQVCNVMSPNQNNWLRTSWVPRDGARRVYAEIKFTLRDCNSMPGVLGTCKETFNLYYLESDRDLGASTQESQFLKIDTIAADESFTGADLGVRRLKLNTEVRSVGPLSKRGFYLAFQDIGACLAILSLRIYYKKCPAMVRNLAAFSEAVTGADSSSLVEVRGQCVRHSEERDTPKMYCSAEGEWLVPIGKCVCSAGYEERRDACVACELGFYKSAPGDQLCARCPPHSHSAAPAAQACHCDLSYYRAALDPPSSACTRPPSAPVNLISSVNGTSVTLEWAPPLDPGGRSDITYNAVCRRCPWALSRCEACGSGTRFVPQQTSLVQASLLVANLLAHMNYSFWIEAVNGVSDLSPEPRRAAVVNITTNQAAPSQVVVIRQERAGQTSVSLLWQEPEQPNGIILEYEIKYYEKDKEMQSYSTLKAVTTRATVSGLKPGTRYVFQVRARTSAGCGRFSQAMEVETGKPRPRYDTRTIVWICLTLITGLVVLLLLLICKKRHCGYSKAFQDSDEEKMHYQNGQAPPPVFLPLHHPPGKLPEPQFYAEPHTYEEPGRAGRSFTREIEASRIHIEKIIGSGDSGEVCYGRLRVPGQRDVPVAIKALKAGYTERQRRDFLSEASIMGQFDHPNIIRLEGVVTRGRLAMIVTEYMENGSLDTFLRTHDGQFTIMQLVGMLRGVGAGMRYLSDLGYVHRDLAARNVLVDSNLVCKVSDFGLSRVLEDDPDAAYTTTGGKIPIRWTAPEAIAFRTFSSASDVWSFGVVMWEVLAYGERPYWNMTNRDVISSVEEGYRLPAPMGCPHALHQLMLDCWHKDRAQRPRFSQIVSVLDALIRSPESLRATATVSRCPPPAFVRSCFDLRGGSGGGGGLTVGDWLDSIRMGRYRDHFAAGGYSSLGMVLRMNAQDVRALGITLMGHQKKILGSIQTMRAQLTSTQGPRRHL
# [19] = target: T5, Ephrin type-A receptor 8 (Homo sapiens); details: at 10 µM
# [20] = target: T6, Ephrin type-B receptor 1 (Homo sapiens) (UniProt P54762); details: at 1 µM
# T6 sequence (whole entry): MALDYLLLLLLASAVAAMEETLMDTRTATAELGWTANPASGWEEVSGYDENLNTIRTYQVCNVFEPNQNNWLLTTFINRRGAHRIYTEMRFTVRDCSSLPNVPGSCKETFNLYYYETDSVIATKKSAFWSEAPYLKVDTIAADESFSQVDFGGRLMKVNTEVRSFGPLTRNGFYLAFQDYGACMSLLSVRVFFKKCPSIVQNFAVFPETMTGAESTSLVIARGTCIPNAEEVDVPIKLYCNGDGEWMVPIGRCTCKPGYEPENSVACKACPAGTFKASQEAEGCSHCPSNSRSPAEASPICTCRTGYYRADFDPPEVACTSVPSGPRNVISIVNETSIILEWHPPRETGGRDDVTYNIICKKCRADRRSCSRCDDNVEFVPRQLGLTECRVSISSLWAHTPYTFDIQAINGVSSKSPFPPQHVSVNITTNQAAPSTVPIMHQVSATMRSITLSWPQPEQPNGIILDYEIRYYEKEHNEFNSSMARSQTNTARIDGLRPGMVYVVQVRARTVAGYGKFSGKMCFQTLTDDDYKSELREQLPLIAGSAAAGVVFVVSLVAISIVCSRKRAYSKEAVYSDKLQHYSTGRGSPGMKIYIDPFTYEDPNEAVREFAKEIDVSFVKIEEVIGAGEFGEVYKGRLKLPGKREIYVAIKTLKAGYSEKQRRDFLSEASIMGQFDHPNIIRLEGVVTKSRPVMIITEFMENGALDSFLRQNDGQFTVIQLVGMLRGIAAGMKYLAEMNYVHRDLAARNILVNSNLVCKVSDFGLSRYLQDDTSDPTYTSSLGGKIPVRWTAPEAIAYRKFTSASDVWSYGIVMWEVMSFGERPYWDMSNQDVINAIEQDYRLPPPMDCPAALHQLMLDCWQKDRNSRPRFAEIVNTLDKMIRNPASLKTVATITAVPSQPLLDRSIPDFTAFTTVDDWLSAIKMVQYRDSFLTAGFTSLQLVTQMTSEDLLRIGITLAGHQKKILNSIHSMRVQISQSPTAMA
# Chain of Ephrin type-A receptor 7 (Homo sapiens) (Q15375 28-998 limits assumed): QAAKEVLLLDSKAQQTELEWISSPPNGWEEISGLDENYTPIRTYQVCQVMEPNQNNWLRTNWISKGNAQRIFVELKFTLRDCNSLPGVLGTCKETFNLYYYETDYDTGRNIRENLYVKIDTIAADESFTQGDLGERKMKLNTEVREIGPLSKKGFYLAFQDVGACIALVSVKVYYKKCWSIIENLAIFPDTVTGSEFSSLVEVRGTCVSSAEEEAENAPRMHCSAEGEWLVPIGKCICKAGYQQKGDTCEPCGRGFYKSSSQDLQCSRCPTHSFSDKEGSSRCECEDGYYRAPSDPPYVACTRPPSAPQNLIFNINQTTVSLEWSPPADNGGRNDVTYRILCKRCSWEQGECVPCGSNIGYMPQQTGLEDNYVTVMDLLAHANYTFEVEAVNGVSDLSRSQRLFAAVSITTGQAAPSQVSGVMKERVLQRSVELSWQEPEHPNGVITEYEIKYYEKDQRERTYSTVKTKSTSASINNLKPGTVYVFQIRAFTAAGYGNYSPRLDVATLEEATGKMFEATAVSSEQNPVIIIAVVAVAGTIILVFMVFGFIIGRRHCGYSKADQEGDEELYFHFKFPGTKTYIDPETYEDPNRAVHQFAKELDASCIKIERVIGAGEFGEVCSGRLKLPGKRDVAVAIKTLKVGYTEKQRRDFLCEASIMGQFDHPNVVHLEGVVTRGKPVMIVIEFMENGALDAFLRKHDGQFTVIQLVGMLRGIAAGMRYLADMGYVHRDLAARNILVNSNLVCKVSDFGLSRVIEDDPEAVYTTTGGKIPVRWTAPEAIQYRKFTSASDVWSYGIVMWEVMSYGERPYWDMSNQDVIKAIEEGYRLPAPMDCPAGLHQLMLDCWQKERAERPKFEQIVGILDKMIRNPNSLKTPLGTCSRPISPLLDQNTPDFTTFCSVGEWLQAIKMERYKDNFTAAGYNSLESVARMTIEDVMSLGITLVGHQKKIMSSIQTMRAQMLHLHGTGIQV
# Chain of Ephrin type-A receptor 4 (Homo sapiens) (P54764 whole entry): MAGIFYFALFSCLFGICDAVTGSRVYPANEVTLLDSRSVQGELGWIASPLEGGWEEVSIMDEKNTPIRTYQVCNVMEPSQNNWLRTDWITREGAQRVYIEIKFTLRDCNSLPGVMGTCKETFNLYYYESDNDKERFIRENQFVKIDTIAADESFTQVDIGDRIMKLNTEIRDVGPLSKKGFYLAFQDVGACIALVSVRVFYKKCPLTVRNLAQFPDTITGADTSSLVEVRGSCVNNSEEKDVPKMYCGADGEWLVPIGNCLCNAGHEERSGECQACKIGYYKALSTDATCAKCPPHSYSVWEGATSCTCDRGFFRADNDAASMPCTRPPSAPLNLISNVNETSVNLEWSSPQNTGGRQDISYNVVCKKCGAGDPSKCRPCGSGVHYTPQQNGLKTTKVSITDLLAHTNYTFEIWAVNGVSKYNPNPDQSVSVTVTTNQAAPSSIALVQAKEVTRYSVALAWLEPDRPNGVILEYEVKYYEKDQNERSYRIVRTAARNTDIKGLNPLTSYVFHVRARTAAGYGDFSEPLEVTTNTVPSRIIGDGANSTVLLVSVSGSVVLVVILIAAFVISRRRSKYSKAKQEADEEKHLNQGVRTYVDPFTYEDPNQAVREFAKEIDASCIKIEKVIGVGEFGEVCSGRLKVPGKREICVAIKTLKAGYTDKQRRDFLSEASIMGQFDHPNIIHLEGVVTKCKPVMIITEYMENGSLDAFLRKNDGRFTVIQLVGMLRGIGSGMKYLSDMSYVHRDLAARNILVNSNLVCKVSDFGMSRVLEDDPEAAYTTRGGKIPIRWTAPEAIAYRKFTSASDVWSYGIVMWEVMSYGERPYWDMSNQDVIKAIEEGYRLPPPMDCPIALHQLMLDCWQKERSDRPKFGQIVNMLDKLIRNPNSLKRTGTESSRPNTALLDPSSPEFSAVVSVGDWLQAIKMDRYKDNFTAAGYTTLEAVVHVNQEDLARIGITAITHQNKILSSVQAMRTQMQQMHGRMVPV
# Chain of Ephrin type-A receptor 5 (Homo sapiens) (P54756 whole entry): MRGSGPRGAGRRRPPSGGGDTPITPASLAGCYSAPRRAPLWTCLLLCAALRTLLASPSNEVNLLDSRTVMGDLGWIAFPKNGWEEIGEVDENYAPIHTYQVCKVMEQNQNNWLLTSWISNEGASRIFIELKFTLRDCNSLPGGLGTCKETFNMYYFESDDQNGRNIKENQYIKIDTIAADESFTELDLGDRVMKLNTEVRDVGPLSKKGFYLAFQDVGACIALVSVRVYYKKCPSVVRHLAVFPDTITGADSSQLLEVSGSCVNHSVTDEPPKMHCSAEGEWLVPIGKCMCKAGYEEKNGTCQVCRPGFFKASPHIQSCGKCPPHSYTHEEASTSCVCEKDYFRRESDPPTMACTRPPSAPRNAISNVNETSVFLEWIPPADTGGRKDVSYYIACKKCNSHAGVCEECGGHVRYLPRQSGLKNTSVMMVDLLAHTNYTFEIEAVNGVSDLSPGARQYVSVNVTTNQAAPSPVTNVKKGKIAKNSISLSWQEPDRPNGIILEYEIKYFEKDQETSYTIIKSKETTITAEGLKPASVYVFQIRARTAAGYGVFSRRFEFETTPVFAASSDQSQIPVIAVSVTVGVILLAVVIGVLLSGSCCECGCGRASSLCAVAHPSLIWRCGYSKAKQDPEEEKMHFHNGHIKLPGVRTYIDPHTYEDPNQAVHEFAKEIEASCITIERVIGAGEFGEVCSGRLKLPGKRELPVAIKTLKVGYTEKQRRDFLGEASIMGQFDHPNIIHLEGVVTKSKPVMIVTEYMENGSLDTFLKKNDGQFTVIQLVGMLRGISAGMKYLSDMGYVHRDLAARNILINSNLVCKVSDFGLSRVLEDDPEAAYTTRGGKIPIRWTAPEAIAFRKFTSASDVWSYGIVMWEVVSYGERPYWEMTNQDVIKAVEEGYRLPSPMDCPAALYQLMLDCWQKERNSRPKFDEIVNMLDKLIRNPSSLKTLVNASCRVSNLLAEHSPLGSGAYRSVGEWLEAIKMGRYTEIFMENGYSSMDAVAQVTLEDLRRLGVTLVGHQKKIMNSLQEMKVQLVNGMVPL
# Chain of Ephrin type-A receptor 2 (Homo sapiens) (P29317 whole entry): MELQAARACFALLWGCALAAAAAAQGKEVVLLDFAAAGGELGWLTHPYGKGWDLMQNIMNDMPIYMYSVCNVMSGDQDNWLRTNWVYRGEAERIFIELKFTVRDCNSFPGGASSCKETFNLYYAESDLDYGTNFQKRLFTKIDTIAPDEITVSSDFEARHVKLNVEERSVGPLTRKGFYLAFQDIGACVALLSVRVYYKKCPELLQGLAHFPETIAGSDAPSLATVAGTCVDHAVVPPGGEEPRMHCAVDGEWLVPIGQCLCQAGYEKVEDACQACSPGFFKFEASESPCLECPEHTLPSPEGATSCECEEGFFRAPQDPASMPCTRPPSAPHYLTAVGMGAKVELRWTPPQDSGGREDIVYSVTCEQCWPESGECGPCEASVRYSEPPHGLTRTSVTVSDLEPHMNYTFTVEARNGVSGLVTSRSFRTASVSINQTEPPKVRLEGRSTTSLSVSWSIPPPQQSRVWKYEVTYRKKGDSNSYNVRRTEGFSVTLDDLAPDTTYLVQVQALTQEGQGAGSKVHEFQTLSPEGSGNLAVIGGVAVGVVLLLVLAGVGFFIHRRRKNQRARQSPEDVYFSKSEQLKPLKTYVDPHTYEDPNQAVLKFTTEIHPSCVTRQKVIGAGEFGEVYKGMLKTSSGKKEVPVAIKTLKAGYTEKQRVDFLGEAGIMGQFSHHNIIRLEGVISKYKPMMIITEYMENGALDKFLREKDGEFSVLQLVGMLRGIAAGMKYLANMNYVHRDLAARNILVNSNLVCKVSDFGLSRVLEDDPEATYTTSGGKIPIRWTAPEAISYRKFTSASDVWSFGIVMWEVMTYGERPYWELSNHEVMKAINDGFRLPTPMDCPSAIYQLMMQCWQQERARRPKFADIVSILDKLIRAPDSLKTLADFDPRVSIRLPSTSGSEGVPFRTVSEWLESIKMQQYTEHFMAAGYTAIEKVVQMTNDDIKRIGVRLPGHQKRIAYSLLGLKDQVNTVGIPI
SMILES,residual activity [1],residual activity [2],residual activity [3],residual activity [4],residual activity [5],residual activity [6],residual activity [7],residual activity [8],residual activity [9],residual activity [10],residual activity [11],residual activity [12],residual activity [13],residual activity [14],residual activity [15],residual activity [16],residual activity [17],residual activity [18],residual activity [19],residual activity [20]
O=C(Nc1cccc(Nc2cc(Nc3cccc(C(F)(F)F)c3)ncn2)c1)C1CC1,50%,97%,99%,-2%,-3%,82%,90%,108%,98%,115%,114%,113%,103%,98%,87%,95%,86%,98%,90%,98%
Cn1cc(/C=C2\C(=O)Nc3ccc(S(N)(=O)=O)cc32)c2ccccc21,3%,102%,99%,,,89%,107%,100%,72%,50%,13%,96%,89%,54%,53%,32%,9%,88%,54%,66%
Cc1ccc(S(=O)(=O)/C=C/C#N)cc1,95%,96%,102%,,,95%,92%,106%,108%,103%,105%,106%,110%,107%,101%,94%,96%,94%,102%,93%
